Experimental data reported in the supplement of paper PMC6992640.
± gives the standard deviation of the averaged measurements.

Legend:
Assay in all cases: cell viability (% of vehicle); higher = less cytotoxic
Details in all cases: 10 µM; 72 h
HCI01 = system: HCI01 (cells of a triple-negative basal-like breast cancer xenograft)
HCI03 = system: HCI03 (cells of an ER-positive luminal breast cancer xenograft)
HCI09 = system: HCI09 (cells of a triple-negative luminal androgen receptor type breast cancer xenograft)
HCI11 = system: HCI11 (cells of an ER-positive luminal breast cancer xenograft)
HCI13 = system: HCI13 (cells of an ER-positive luminal breast cancer xenograft)
HCI16 = system: HCI16 (cells of a triple-negative basal-like breast cancer xenograft)
UCD52 = system: UCD52 (cells of a triple-negative basal-like breast cancer xenograft)
WHIM2 = system: WHIM2 (cells of a triple-negative basal-like breast cancer xenograft)
WHIM30 = system: WHIM30 (cells of a triple-negative basal-like breast cancer xenograft)
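Further: PDX cells carrying CMV promoter-driven luciferase, viability read as total photon flux per second by IVIS imaging following D-luciferin, vehicle control 0.1% DMSO.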

Compound | cell viability (HCI01) | cell viability (HCI03) | cell viability (HCI09) | cell viability (HCI11) | cell viability (HCI13) | cell viability (HCI16) | cell viability (UCD52) | cell viability (WHIM2) | cell viability (WHIM30)
CC(CCc1ccccc1)NCC(O)c1ccc(O)c(C(N)=O)c1.Cl (stereo not drawn) [Labetalol HCl] | 101 ± 12 | 106 | 95.8 ± 9.3 | 104 | 105 ± 7.3 | 112 | 85.7 ± 7 | 110 ± 15 | 111 ± 13
O=C(c1cc(Cc2n[nH]c(=O)c3ccccc23)ccc1F)N1CCN(C(=O)C2CC2)CC1 | 166 ± 50 | 112 | 72.2 ± 9.9 | 129 | 103 ± 5.2 | 166 | 117 ± 16 | 105 ± 6.3 | –
Cl.Cl.NC(=NCCCCCCN=C(N)N=C(N)Nc1ccc(Cl)cc1)N=C(N)Nc1ccc(Cl)cc1 [Chlorhexidine HCl] | 99.4 ± 3 | 88.3 | 89.7 ± 3 | 76 | 96.44 ± 0.43 | 124 | 92.8 ± 7.6 | 108 ± 4.1 | 82.3 ± 3.8
O=c1[nH]c(=O)n(C2CC(O)C(CO)O2)cc1F (stereo not drawn) [Floxuridine] | 122 ± 5.9 | 103 | 103 ± 20 | 131 | 84.4 ± 5.7 | 161 | 167 ± 12 | 105 ± 13 | 149 ± 34
Cl.NC1=NCC2c3ccccc3Cc3ccccc3N12 (stereo not drawn) [Epinastine HCl] | 102 ± 1.5 | 94.8 | 82.5 ± 4.8 | 95.5 | 79.4 ± 1.9 | 118 | 79 ± 1.4 | 96.5 ± 8.4 | 89.3 ± 7
O=C(NCC1CN(c2ccc(N3CCOCC3=O)cc2)C(=O)O1)c1ccc(Cl)s1 (stereo not drawn) [Rivaroxaban] | 114 ± 11 | 119 | 89.9 ± 3.4 | 105 | 130 ± 15 | 94.8 | 85.2 ± 13 | 109 ± 9 | 117 ± 15
Cc1cncc(CN2CCC(=C3c4ccc(Cl)cc4CCc4cccnc43)CC2)c1.O=C(O)C=CC(=O)O [Rupatadine Fumarate] | 89.8 ± 4.1 | 87.7 | 42 ± 3 | 70.2 | 58.2 ± 9.9 | 109 | 63.1 ± 3.4 | 78 ± 7.6 | 81.2 ± 3.8
COC(=O)C(c1ccccc1Cl)N1CCc2sccc2C1.O=S(=O)(O)O (stereo not drawn) [Clopidogrel] | 102 ± 3 | 115 | 91 ± 13 | 119 | 103 ± 4.8 | 101 | 76.7 ± 16 | 80.012 ± 0.0022 | 136 ± 6.6
CCc1cc(C(N)=S)ccn1 [Ethionamide] | 105 ± 11 | 111 | 100 ± 3.6 | 104 | 136 ± 15 | 100 | 82.3 ± 9.9 | 92.7 ± 8.7 | 98.5 ± 9.4
COC(=O)C(Cc1ccccc1)NC(=O)C(N)CC(=O)O (stereo not drawn) [Aspartame] | 120 ± 6.8 | 152 | 104 ± 3.9 | 119 | 161 ± 4.4 | 117 | 100 ± 21 | 131 ± 23 | 128 ± 6.7
O=C(O)/C=C/c1ccc(O)c(O)c1 [Caffeic acid] | 88 ± 6.6 | 115 | 107 ± 24 | 93.3 | 89.9 ± 9.4 | 137 | 97.2 ± 6 | 86.5 ± 20 | 89.4 ± 2.4
CNCC(O)c1ccc(O)c(O)c1.Cl (stereo not drawn) [Epinephrine HCl] | 102 ± 3.8 | 112 | 91.6 ± 15 | 76.6 | 118 ± 17 | 119 | 118 ± 11 | 142 ± 3.3 | 100 ± 1.1
NNC(=O)c1ccncc1.Nc1ccc(C(=O)O)c(O)c1 [Pasiniazid] | 94.9 ± 11 | 111 | 127 ± 61 | 122 | 182 ± 9.2 | 83.7 | 95.1 ± 3.1 | 80.5 ± 33 | 133 ± 5.1
Cc1ccc(-c2ncc(Cl)cc2-c2ccc(S(C)(=O)=O)cc2)cn1 [Etoricoxib] | 107 ± 4.3 | 118 | 85.1 ± 16 | 79.9 | 96.7 ± 2.1 | 141 | 77.3 ± 3.4 | 143 ± 16 | 116 ± 13
CC(C)C(N)C(=O)OCCOCn1cnc2c(=O)nc(N)[nH]c21.Cl (stereo not drawn) [Valaciclovir HCl] | 71.5 ± 40 | 128 | 94.3 ± 3 | 88.8 | 94.7 ± 8.2 | 106 | 91.8 ± 12 | 102 ± 19 | 169 ± 13
NC(N)=NS(=O)(=O)c1ccc(N)cc1 [Sulfaguanidine] | 99.8 ± 16 | 135 | 88.6 ± 12 | 86.1 | 108 ± 7.2 | 135 | 85.4 ± 6.9 | 116 ± 6.5 | 118 ± 2.4
CS(=O)(=O)Nc1ccc([N+](=O)[O-])cc1Oc1ccccc1 [Nimesulide] | 146 ± 23 | 117 | 80.56 ± 0.45 | 104 | 109 ± 4.1 | 144 | 81.5 ± 15 | 107 ± 13 | 92.5 ± 2.9
NCCC(O)C(=O)NC1CC(N)C(OC2OC(CN)C(O)C(O)C2O)C(O)C1OC1OC(CO)C(O)C(N)C1O (stereo not drawn) [Amikacin] | 93.2 ± 16 | 144 | 105 ± 22 | 95.3 | 106 ± 16 | 114 | 103 ± 11 | 86.1 ± 8.6 | 117 ± 2.6
Cc1nnc(SCC2=C(C(=O)[O-])N3C(=O)[C@@H](NC(=O)Cn4cnnn4)[C@H]3SC2)s1.[Na+] [Cefazolin (sodium salt)] | 115 ± 6.6 | 131 | 97.4 ± 9.4 | 85.9 | 125 ± 18 | 126 | 119 ± 12 | 104 ± 6 | 129 ± 8.7
CC(C)NCC(O)c1ccc(O)c(O)c1.Cl (stereo not drawn) [Isoprenaline HCl] | 95.7 ± 15 | 108 | 87.2 ± 13 | 90.3 | 76.2 ± 2 | 122 | 91.9 ± 9.1 | 77.2 ± 5.8 | 113 ± 7.1
CCC(C)C(=O)OC1CC(O)C=C2C=CC(C)C(CCC(O)CC(O)CC(=O)[O-])C21.[Na+] (stereo not drawn) [Pravastatin sodium] | 142 ± 13 | 184 | 126 ± 28 | 113 | 142.3 ± 0.11 | 152 | 100 ± 3.8 | 105 ± 20 | 156 ± 1.8
OCC1OC(c2ccc(Cl)c(Cc3ccc(OC4CCOC4)cc3)c2)C(O)C(O)C1O (stereo not drawn) | 94.9 ± 15 | 132 | 90.7 ± 14 | 84.1 | 87.5 ± 14 | 113 | 94 ± 1.7 | 112 ± 7 | 114 ± 9.9
O=C(NCCO[N+](=O)[O-])c1cccnc1 [Nicorandil] | 81.9 ± 59 | 135 | 93.1 ± 9.9 | 89.3 | 151 ± 28 | 113 | 82.6 ± 8.1 | 120 ± 9.5 | 127 ± 5.8
CCCN1CCCCC1C(=O)Nc1c(C)cccc1C.Cl (stereo not drawn) [Ropivacaine HCl] | 98.4 ± 14 | 128 | 96 ± 5.6 | 86 | 96.2 ± 3.2 | 121 | 90.97 ± 0.57 | 92.8 ± 8.5 | 97.5 ± 4.7
Cc1ccccc1N1C(=O)c2cc(S(N)(=O)=O)c(Cl)cc2NC1C (stereo not drawn) [Metolazone] | 121 ± 18 | 129 | 98.5 ± 8.3 | 57.9 | 132 ± 16 | 198 | 107 ± 1.9 | 103 ± 6.2 | 127 ± 13
CCCNC(C)C(=O)Nc1ccccc1C.Cl (stereo not drawn) [Prilocaine hydrochloride] | 147 ± 18 | 117 | 112.29 ± 0.067 | 113 | 83.1 ± 5.5 | 122 | 102 ± 16 | 102 ± 6.2 | 135 ± 5
